Assay results reported in PubChem BioAssay (NCI).
About 83,000 compounds went through this panel and 20% of them were active in at least one assay; those are over-represented in the sample as a whole.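 Single-concentration screen, 48 h exposure, 96-well plates. Endpoint: percent growth. Below 10 = active.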 A number with no mark means an inactive call. The source made the active and inactive calls.

Experiments:
Assay in all cases: NCI-60 one-dose screen, 48 h (100 = growth as untreated, 0 = no growth, -100 = all killed)
Conditions in all cases: 10 µM unless noted
DU-145 prostate = test system: DU-145 prostate
K-562 leukemia = test system: K-562 leukemia
MALME-3M melanoma = test system: MALME-3M melanoma
MDA-MB-231 breast = test system: MDA-MB-231 breast
RXF 393 renal = test system: RXF 393 renal
SF-268 CNS = test system: SF-268 CNS
SF-295 CNS = test system: SF-295 CNS
SF-539 CNS = test system: SF-539 CNS
UACC-257 melanoma = test system: UACC-257 melanoma
M14 melanoma = test system: M14 melanoma
HCT-15 colon = test system: HCT-15 colon
HT29 colon = test system: HT29 colon
SNB-75 CNS = test system: SNB-75 CNS
SNB-19 CNS = test system: SNB-19 CNS
U251 CNS = test system: U251 CNS
PC-3 prostate = test system: PC-3 prostate
SK-MEL-5 melanoma = test system: SK-MEL-5 melanoma
UACC-62 melanoma = test system: UACC-62 melanoma
LOX IMVI melanoma = test system: LOX IMVI melanoma
SK-MEL-28 melanoma = test system: SK-MEL-28 melanoma

Compound | growth (DU-145 prostate) | growth (K-562 leukemia) | growth (MALME-3M melanoma) | growth (MDA-MB-231 breast) | growth (RXF 393 renal) | growth (SF-268 CNS) | growth (SF-295 CNS) | growth (SF-539 CNS) | growth (UACC-257 melanoma) | growth (M14 melanoma) | growth (HCT-15 colon) | growth (HT29 colon) | growth (SNB-75 CNS) | growth (SNB-19 CNS) | growth (U251 CNS) | growth (PC-3 prostate) | growth (SK-MEL-5 melanoma) | growth (UACC-62 melanoma) | growth (LOX IMVI melanoma) | growth (SK-MEL-28 melanoma)
COc1ccc(C2=NN(C(C)=O)C(c3cccc(Nc4ccnc5cc(Cl)ccc45)c3)C2)cc1 (stereo not given) | 62.3% | 18.3% | 65.8% | 63% | 51.1% | 48.2% | 52.5% | 72.7% | 49.2% | 40.2% | 44.8% | 7.9% (active) | 56.4% | 56.5% | 51% | 31% | 43.7% | 68.6% | 42.7% | 73%
CC(=O)OCC(=O)[C@@]1(O)CC[C@H]2[C@@H]3CCC4=CC(=O)CC[C@]4(C)[C@@]3(F)[C@@H](O)C[C@@]21C | 96% | 108% | 120% | 103% | 129% | 91.5% | 115% | 90.8% | 94.6% | 85.7% | 105% | 114% | 113% | 107% | 111% | 93.7% | 94.8% | 97.3% | 96.6% | 112%
C[C@H](C(=O)N[C@@H](Cc1ccc(-c2ccccc2)cc1)C(=O)NC1CC(C)(C)N(C)C(C)(C)C1)c1ccc(-c2ccccc2)c(F)c1 | -83.1% (active) | -56.9% (active) | -71.5% (active) | -68.5% (active) | -73.2% (active) | -70.9% (active) | -66% (active) | -79.5% (active) | -66.2% (active) | -82.6% (active) | -81.2% (active) | -76.2% (active) | -29% (active) | -72.6% (active) | -74.7% (active) | -70.5% (active) | -94.7% (active) | -57.6% (active) | -83.8% (active) | -73% (active)
C(#Cc1ccccc1C#Cc1ccccn1)c1ccc(OCCCCCCOc2ccc(C#Cc3ccccc3C#Cc3ccccn3)cc2)cc1 | 76.2% | 31.6% | 99.6% | 35.3% | 45.6% | 88.9% | -3.2% (active) | 25.4% | 34.2% | 23.4% | 41.2% | 93% | 92.6% | 72.5% | 50.3% | 39.6% | 20.6% | 23.9% | 14.7% | 81.8%
N#CSCC1CC(O)(c2ccccc2)C(c2ccccc2)C(c2ccc(Cl)cc2)O1 (stereo not given) | -68.2% (active) | -6.84% (active) | -80.8% (active) | -52.2% (active) | -91.5% (active) | -34.1% (active) | -77.9% (active) | -96.4% (active) | -70.2% (active) | -77.8% (active) | -64.6% (active) | 1.18% (active) | 37.5% | 36.6% | -31.1% (active) | -6.02% (active) | -87.4% (active) | -90.5% (active) | -97.4% (active) | -84% (active)
CC[n+]1c(/C=C/c2ccc(N3CCCC3)cc2)cccc1/C=C/c1ccc(N2CCCC2)cc1 | -97.4% (active) | 8.88% (active) | -82.2% (active) | -80.6% (active) | -93.7% (active) | -90.3% (active) | -76.9% (active) | -87.2% (active) | -92.5% (active) | -65.3% (active) | -85.7% (active) | -82.9% (active) | -92.7% (active) | -93.9% (active) | -89.6% (active) | -76.8% (active) | -87.6% (active) | -86% (active) | -76.5% (active) | -93.6% (active)
COc1cccc2c1C(=O)c1c(O)c3c(c(O)c1C2=O)C[C@@](O)(C(C)=O)C[C@@H]3O[C@H]1C[C@H](N)[C@H](O)[C@H](C)O1 | 1.62% (active) | -4.44% (active) | -70.7% (active) | -14.6% (active) | -65.1% (active) | -43.8% (active) | -30.8% (active) | -43.1% (active) | -47.3% (active) | -86.5% (active) | 7.88% (active) | -13.5% (active) | -91.4% (active) | 2.11% (active) | 0.281% (active) | -26.3% (active) | -100% (active) | -65.8% (active) | -35% (active) | -44.5% (active)
CCn1cnc(C[C@H](NC(=O)[C@H](CCCCNC(=O)Nc2cc(C(F)(F)F)cc(C(F)(F)F)c2)NC(=O)Nc2cc(C(F)(F)F)cc(C(F)(F)F)c2)C(=O)OC)c1 | -69.5% [100 µM] (active) | -80.2% [100 µM] (active) | -69.6% [100 µM] (active) | -100% [100 µM] (active) | -47.2% [100 µM] (active) | -53.5% [100 µM] (active) | -97.4% [100 µM] (active) | -66.4% [100 µM] (active) | -59.1% [100 µM] (active) | -97.4% [100 µM] (active) | 48.1% [100 µM] | -99.4% [100 µM] (active) | -36.4% [100 µM] (active) | -36.5% [100 µM] (active) | -100% [100 µM] (active) | -38.5% [100 µM] (active) | -100% [100 µM] (active) | -88.3% [100 µM] (active) | -100% [100 µM] (active) | -99.5% [100 µM] (active)
